Consider 67 compounds from PubChem BioAssay AID686978 (National Center for Advancing Translational Sciences (NCATS), 2013).

The campaign covered roughly 420,000 compounds. About 64,000 (15%) were called active. About 27% were inconclusive and are not listed. Only a sample is shown. Unmarked numbers belong to inactive results. The call rests on the fitted dose curve; in most records, active means well fitted inhibition curve with a large enough effect; inconclusive means small, poorly fitted or top-dose-only effect; inactive means flat fitted curve, though single readings scatter.
On the % scale 0 is the no-effect control and ±100 the full control effect; potency means the concentration at half of the fitted maximal effect.

The nature of this experiment: qHTS for Inhibitors of human tyrosyl-DNA phosphodiesterase 1 (TDP1): qHTS in cells in absence of CPT. Further: nearly all actives have a fitted effect of over 55% in size. As to conditions: DT40 Tdp1-/- hTDP1 cells, no CPT, ATP luminescence, 48 h; activity change, negative = growth inhibition: at 46.2 µM (top of the series). The gist of the method: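 Growth kinetics read by CellTiter-Glo luminescence after ≥48 hr at 37 °C. Cells: DT40 Tdp1-/- stably carrying human TDP1, 400 per well, compound exposure in the absence of CPT (DMSO vehicle).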
In the case of `COc1ccccc1C1SCCN1C(=O)c1ccc([N+](=O)[O-])cc1` (configuration not stated), the “activity change, negative = growth inhibition” value was 4.74%.
Still for that read-out and setting: the same measure for `Cc1ccc(C(=O)Nc2ccn(C)n2)cc1`: 11.8%.
On to `O=c1[nH]c2ccc(S(=O)(=O)N3CCCC3)cc2[nH]1`, for which the “activity change, negative = growth inhibition” value was -28.6%.
Same read-out and setting: the same measure for `COC(=O)c1ccc(NC(=O)CN(c2ccc(C)cc2)S(=O)(=O)c2c(C)n[nH]c2C)cc1`: -24.3%.
On to `Cc1cc(C)cc(OCC(=O)Nc2cc(NC(=O)COc3cc(C)cc(C)c3)cc(C(=O)O)c2)c1`, for which the “activity change, negative = growth inhibition” value is -27.8%.
Take `CC(=O)Nc1ccc(OCC(O)CN2CCN(c3ccccc3Cl)CC2)cc1` (configuration not stated): the “activity change, negative = growth inhibition” value is -24.4%.
Same read-out and setting: next, `CC(NC(=O)c1cccc(S(=O)(=O)N2CCc3ccccc3C2)c1)c1ccco1` (configuration not stated): -22.5%.
`CC(=O)Nc1cccc(C(=O)OCC(=O)Nc2nnc(-c3ccccc3)o2)c1`: the “activity change, negative = growth inhibition” value was 1.04%.
`Cc1ccc(Cn2c(C)c3cnn(CC(=O)NCc4ccccc4)c(=O)c3c2C)cc1`: the Potency is 2.91 µM (active).
The same measure, in the same setting: the same measure for `O=C(Nc1ccc(Cl)cn1)c1ccc2c(c1)OCCO2`: 18.4 µM (active).
Consider `CC(C)Cn1c(=O)c2ccccc2n2c(CCC(=O)N3CCN(c4cccc(Cl)c4)CC3)nnc12`, for which the Potency was 7.31 µM (active).
On to `O=C(N/N=C/c1ccc(Br)o1)c1cncc(Br)c1`, for which the “activity change, negative = growth inhibition” value is 14.6%.
The same measure, in the same setting: next, `CS(=O)(=O)Nc1cccc(C2=NN(S(=O)(=O)c3ccccc3)C(c3cccs3)C2)c1` (configuration not stated): 3.05%; `Cc1cccc(NC(=O)c2cccnc2Cl)n1`: 21.4%; `CC(=O)Nc1ccc(N2C(=O)CCC2=O)cc1C`: -6.41%.
For the compound `O=C(CCc1ccccc1)NCc1ccc2c(c1)CCN2C(=O)c1ccccc1`, the Potency was 20.6 µM (active).
As for `Cc1c(C)c2c(OCC(=O)N[C@@H](C(=O)O)c3ccccc3)cc3c(c2oc1=O)CCC(C)(C)O3`, the “activity change, negative = growth inhibition” value was -5.21%.
Take `Cc1ccc2c(C(=O)CN3CCCC3)c(C)[nH]c2c1`: the “activity change, negative = growth inhibition” value was -27.5%.
Same read-out and setting: the same measure for `Cc1ccc(-n2ncc3c(=O)n(Cc4cccc(C(F)(F)F)c4)cnc32)cc1C`: -16.6%; for `Cc1ccccc1NC(=O)c1cc2c([nH]c1=O)CC(C)(C)CC2=O`: 1.54%.
In the case of `O=C(CSc1nc(-c2ccco2)cc(C(F)(F)F)n1)NCc1cccs1`, the “activity change, negative = growth inhibition” value is -24.4%.
`O=[n+]1c2c(n([O-])c3cc(Br)ccc31)CCC2`: the “activity change, negative = growth inhibition” value was -2.65%.
For `CCCCN(C=O)c1c(CC)nc2c(OCCC3CCCCC3)cccn12`, the Potency was 9.2 µM (active).
Turning to `CSc1nc(C)nc(C2CC2)c1C#N`, the “activity change, negative = growth inhibition” value was -0.461%.
Regarding `Cc1csc2nc(COC(=O)c3ccccc3NC(=O)c3ccccc3Cl)cc(=O)n12`, the Potency is 11.6 µM (active).
On to `CCOc1ccc(CNC(=O)c2ccc3c(c2)nnn3C2CCCC2)cc1`, for which the “activity change, negative = growth inhibition” value is -25%.
On to `CCN(CC)CCn1c(N)c(S(=O)(=O)c2ccccc2)c2nc3ccccc3nc21`, for which the Potency is 18.4 µM (active).
On to `COc1ccccc1NC(=O)c1cc(Cl)nc2ccccc12`, for which the Potency entry is “inactive”.
`O=C(CN1CCN(c2ccccn2)CC1)NC1CCCCC1`: the “activity change, negative = growth inhibition” value was 2.13%.
`COCc1ccc(CN2CCC(Oc3ccc(C(=O)NCc4ccccn4)cc3)CC2)o1`: the “activity change, negative = growth inhibition” value is -22.1%.
Still for that read-out and setting: next, `CCn1c(CSc2nc(C)cc(C)n2)nnc1SCC(N)=O`: 7.59%.
`O=C(O)C1CC(=O)N(Cc2cccnc2)C1` (configuration not stated): the “activity change, negative = growth inhibition” value was -0.56%.
Regarding `COCCN(C(=O)C(C)C)c1nnc(-c2ccc(C(C)(C)C)cc2)s1`, the Potency is 20.6 µM (active).
As for `CCCS(=O)(=O)N1CCC(C(=O)NCCc2ccc(OC)c(OC)c2)CC1`, the “activity change, negative = growth inhibition” value is -1.2%.
On the same count and under the same terms, the same measure for `NC(=O)c1ccc(N2CCCC2)nc1`: -8.99%; for `CCN(Cc1ccccc1)C(=O)CSc1nc(C)cc2c1C(=O)OC2`: -3.19%.
Take `S=C(Nc1ccc(Cl)cc1Cl)N1CCCC1`: the “activity change, negative = growth inhibition” value is 13.4%.
As for `CCSC1=NCCN1C(=O)c1ccc(S(=O)(=O)N(CC)CC)cc1`, the “activity change, negative = growth inhibition” value was 1.3%.
The same measure, in the same setting: the same measure for `COCCNC(=O)CN(C(=O)CCC(=O)Nc1cc(C)on1)c1ccc(C)cc1C`: -22.6%.
The same measure, in the same setting: the same measure for `Cc1nc(Cl)cc(N/N=C/c2ccccc2)n1`: -0.294%; for `COc1ccc(NC(=O)Cn2nnc(C(=O)NCCc3ccc(OC)c(OC)c3)c2N)cc1`: 0.857%.
As for `NNc1nnc(Cc2ccncc2)c2ccccc12`, the “activity change, negative = growth inhibition” value is -14.2%.
Same read-out and setting: the same measure for `COc1cc(OC)cc(C(=O)NCCCn2ccnc2)c1`: 12.1%.
For the compound `O=C1NC(c2ccccc2)=NC1(Nc1ccccn1)C(F)(F)F` (configuration not stated), the “activity change, negative = growth inhibition” value was -0.592%.
For `COc1cc(OC)cc(-c2nc3ccccc3c(=O)n2NC(=O)c2cccnc2Cl)c1`, the “activity change, negative = growth inhibition” value is -13.2%.
Still for that read-out and setting: next, `CN1C2CCC1CC(NC(=O)c1ccc([N+](=O)[O-])cc1)C2` (configuration not stated): -21.8%.
Turning to `CC(C)C(c1nnnn1C(C)(C)C)N1CCN(Cc2cccnc2)CC1` (configuration not stated), the “activity change, negative = growth inhibition” value is 8.15%.
Same read-out and setting: next, `Cc1ccc(Cl)cc1-c1ccc(/C=N/n2cnnc2)o1`: -2.4%; `O=C(CSc1nnc(-c2ccncc2)n1C1CCCCC1)Nc1ccccc1`: -10.6%.
For the compound `Cc1cc(Nc2ccccc2)n(CCC#N)n1`, the “activity change, negative = growth inhibition” value was -13.7%.
With `CC1=Nc2cc(C(=O)NCc3ccc(C)cc3)ccc2Sc2ccc(Cl)cc21`, the Potency is 20.6 µM (active).
`O=C(COc1ccc([N+](=O)[O-])cc1Cl)Nc1ccc2[nH]c(=O)[nH]c2c1`: the “activity change, negative = growth inhibition” value was -25.9%.
As to `Cc1cc(/C=C2/SC(=O)N(CC(=O)N3CCCC3)C2=O)c(C)n1C`, the “activity change, negative = growth inhibition” value was -8.02%.
Turning to `CCc1ccccc1NC(=O)c1cccs1`, the “activity change, negative = growth inhibition” value was -14%.
Consider `c1ccc(-c2c[nH]c(-c3ccccc3)c2)cc1`, for which the “activity change, negative = growth inhibition” value is -2.86%.
Still for that read-out and setting: next, `CCOC(=O)N1CCN(C(=O)CSc2ccc(Cl)cc2)CC1`: -4.08%.
Take `Cc1ccc(SCc2c(C(=O)N/N=C/C3CC=CCC3)nnn2-c2nonc2N)cc1` (configuration not stated): the “activity change, negative = growth inhibition” value was -24.7%.
Take `CC1Oc2ccccc2N(Cc2cccnc2)C1=O` (configuration not stated): the “activity change, negative = growth inhibition” value is -1.68%.
The same measure, in the same setting: the same measure for `COc1ccc(C(=O)OC(C)C(=O)NC2CCCC2)cc1S(=O)(=O)N1CCOCC1` (configuration not stated): 13.3%; for `CCC(=O)Nc1ccc(C)cc1-c1nc2ccccc2n(Cc2ccccc2)c1=O`: -15.3%.
Take `N=c1n(CCc2ccccc2)c2ccccc2n1Cc1ccccc1F`: the Potency was 5.17 µM (active).
For `CCOc1ccccc1NC(=O)CCc1nnc2ccc(NCc3ccco3)nn12`, the “activity change, negative = growth inhibition” value is -19.2%.
On the same count and under the same terms, next, `COCCOC1CCN(C(=O)c2ccc(OC)c(OC3CCN(C(C)C)CC3)c2)CC1`: 8.08%.
On to `NC(=O)Nc1ccc(/C=C/c2ccnc3ccccc23)cc1`, for which the Potency is 12.6 µM (active).
For `CCOC(=O)C1CCN(c2ccc(C(=O)O)cc2[N+](=O)[O-])CC1`, the “activity change, negative = growth inhibition” value was 3.97%.
`CNC(=O)NC(=O)C(OC(=O)c1cccc(S(=O)(=O)N2CCCCC2)c1)c1ccccc1` (configuration not stated): the “activity change, negative = growth inhibition” value is -15%.
Take `CCN(C(=O)Nc1cccc2ccccc12)c1ccccc1`: the Potency was 20.6 µM (active).
